Chronic BCR inh – blocks chronic active B-cell receptor signaling; ABC-DLBCL IkBa-CBG/CBR reporter, luminescence ratio, 4 h; hit rate 0.05% among 340,000; AID 493014; Potency, µM (highest dose often 46.1 µM), for the others: at the highest dose activity change, negative = inhibition, hits mostly inhibitors; active = well fitted inhibition curve with a large enough effect in the signal ratio, with a control signal flat, not every such curve was filed as active; inconclusive = small, poorly fitted or top-dose-only effect, or effect the other way, or a change in a side signal; the % refers to the signal ratio;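 note: potency is the fitted concentration of half-maximal effect; plate controls were basal doxycycline-induced cells for no effect and cells given 10 µM MG132 for full effect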
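Concentration-response series (up to 46 uM) were applied to TMD8 dual-reporter cells for 4 h at 37C with doxycycline. Green/red ratio, after filter-overlap correction, defined %Activity; red signal alone was normalised to basal cells and zero luminescence.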
IL-1B inflam inh – blocks inflammasome-driven IL-1 beta release | THP-1 LPS/ATP IL-1B secretion, AlphaLISA, 16 h; hits give low values | activity change, % at 57.5 µM | hit rate 4.7% among 360,000 | AID 743279; in the data active = activity change below about -50%; inconclusive = mostly about -30% to -49%; note: % is set by controls: 0 for no effect and ±100 for the full control effect
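Secreted IL-1B measured by AlphaLISA bead assay after 16 h compound exposure of THP-1 cells; compounds (final up to 57.5 uM) added 1 h before LPS (250 ng/mL) and ATP (1.25 mM) stimulation; lower signal means less secretion.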
SW480 rerep – inducers of DNA re-replication in SW480 colon cancer cells; AID 624297; SW480 DNA re-replication, Hoechst DNA content imaging, 48 h; hit rate 1.8% among 340,000; Potency, µM (highest dose often 46.1 µM), for inactives: at the highest dose re-replication activation, actives largely listed as activators; note: potency is the fitted concentration of half-maximal effect; % of control where 0% means no effect; nearly all actives have a fitted effect of over 55% in size
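Cells (250 per well) received 23 nL compound or DMSO by pin tool and were kept 48 hr at 37 C, 5% CO2. Nuclei were then stained with Hoechst for 40 min and scanned for DNA content.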
DT40 TDP1 CPT – growth inhibition of DT40 Tdp1-/-;hTDP1 cells with camptothecin (screen for TDP1 inhibitors) | hit rate 12% among 420,000 | AID 686979 | chicken DT40 Tdp1-/-;hTDP1 cells + 20 nM CPT, ATP luminescence, 48 h | Potency, µM (titrated, usually from 46.2 µM), for inactives: top-dose activity change, negative = growth inhibition, actives largely listed as inhibitors; note: potency is the fitted concentration of half-maximal effect; % is set by controls: 0 for no effect and ±100 for the full control effect; nearly all actives have a fitted effect of over 55% in size
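Cell growth measured by CellTiter-Glo luminescence after a minimum 48 h, 37 C compound exposure with 20 nM CPT in Tdp1-knockout DT40 cells stably expressing hTDP1, seeded 400/well; qHTS titration format.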
MCF10A rerep – inducers of DNA re-replication in MCF 10A breast cells. hit rate 2.9% among 350,000. MCF 10A DNA re-replication, Hoechst nuclear intensity, 48 h. Potency, µM (series often up to 46.1 µM), inactives show at the highest dose activity, positive = re-replication, hits mostly activators; note: potency is the fitted concentration of half-maximal effect; % of control where 0% means no effect; nearly all actives have a fitted effect of over 50% in size
TDP1 cell noCPT – qHTS for Inhibitors of human tyrosyl-DNA phosphodiesterase 1 (TDP1): qHTS in cells in absence of CPT; AID 686978, 2013; hit rate 15% among 420,000; Potency, µM (titrated, usually from 46.2 µM), for the others: at the top dose activity change, negative = growth inhibition, most hits filed as inhibitors; DT40 Tdp1-/- hTDP1 cells, no CPT, ATP luminescence, 48 h; note: potency is the fitted concentration of half-maximal effect; % is set by controls: 0 for no effect and ±100 for the full control effect; nearly all actives have a fitted effect of over 55% in size
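DT40 Tdp1-/-;hTDP1 cells, no CPT (DMSO vehicle only), 400 cells/well; compounds pin-transferred; ≥48 hr, 37 °C; CellTiter-Glo 30 min RT dark, luminescence read.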
Starred values were filed as active, the others as inactive; i = inactive; ? = inconclusive; / = no result shown. Sampled rows, rich in hits. Any-hit rate of the full collection: about 19%. Unless noted, calls come from the whole dose curve; as a rule, active = well fitted curve in the direction sought with a large enough effect; inconclusive = small, poorly fitted or top-dose-only effect, or another doubt; inactive = no such curve, though single readings can be large; an effect the other way counts as inactive or inconclusive.

SMILES | Chronic BCR inh | IL-1B inflam inh | SW480 rerep | DT40 TDP1 CPT | MCF10A rerep | TDP1 cell noCPT
Cc1ccc(NS(=O)(=O)c2ccc3c(c2)NC(=O)C(C)C(=O)N3)cc1C (centres undefined) | 5.6% | 13.5 | -2.4% | ? | -2.7% | 18.4µM*
COc1ccc(-c2coc3cc(OC(C)=O)cc(OC(C)=O)c3c2=O)cc1 | / | / | / | 9.4% | / | 10.5%
O=C(CSc1nc2c(sc3ccccc32)c(=O)n1CCCC(=O)NC1CCCC1)Nc1ccc(F)cc1 | / | / | / | -19.2% | / | -3.8%
O=C(NCCc1cccc(F)c1)C1CCC(=O)N(CCCc2ccccc2)C1 (centres undefined) | -0.3% | 13.6 | 0.2% | 18.4µM* | 3.3% | ?
Clc1ccc2nc(-c3ccc(Br)o3)c(Nc3ccc4c(c3)OCCO4)n2c1 | / | / | / | 20.6µM* | / | ?
COc1ccc(-c2cnc3c(NC=O)cc(-c4cccc(NS(C)(=O)=O)c4)cn23)cc1OC | / | -24.0 | / | 4.61µM* | / | 3.66µM*
CCOc1ccc(NC(=O)c2oc3ccccc3c2NC(=O)Cc2ccc(F)cc2)cc1 | / | / | / | -6.3% | / | ?
Cc1ccc(-c2nc(CS(=O)(=O)CC(=O)NC3CCCCCC3)c(C)o2)cc1 | -6.2% | ? | -26.1% | -3.6% | ? | ?
COc1ccc(-c2nn(-c3ccccc3)cc2/C=C/C(=O)NCCCn2ccnc2)cc1OC | ? | ? | ? | -30.0% | ? | 14.6µM*
CC(=O)Nc1ccc(C(=O)CN2CCN(c3ccccc3)CC2)cc1 | -14.2% | 1.5 | -1.8% | -23.5% | -13.3% | -19.7%
CC(C)CNC(=O)c1ccccc1N(Cc1ccccc1)S(C)(=O)=O | 2.5% | -11.3 | 11.6µM* | -22.6% | 1.5% | 3.3%
CC(C)C(=O)NC(c1cccs1)c1cc([N+](=O)[O-])c2cccnc2c1O (centres undefined) | 6.0% | -12.5 | ? | ? | ? | ?
O=C(NCc1ccccc1Cl)C1CCCN(c2nc3ccccc3n3cccc23)C1 (centres undefined) | / | / | / | 18.4µM* | / | 20.6µM*
O=C(c1ccc(F)cc1)N1CCCC(C(=O)N2CCc3ccccc3C2)C1 (centres undefined) | 8.3% | -24.7 | 15.3% | ? | 3.7% | -25.2%
CCCn1c(SCC(N)=O)nc2c(c1=O)C1(CCCC1)Cc1ccccc1-2 | 4.9% | -58.3* | -8.5% | -0.3% | ? | 9.2%
Cc1cc(C)nc(NS(=O)(=O)c2ccc(NS(=O)(=O)c3ccc(F)c(F)c3)cc2)n1 | / | 15.1 | / | 6.9% | / | 8.6%
Cc1ccc(-c2cc(C(F)(F)F)c(C#N)c(SCC(=O)O)n2)cc1 | ? | 42.3 | 27.4% | -0.2% | 11.2% | ?
Cc1ccc(C)c(NC(=O)c2cc(S(=O)(=O)N3CCCCCC3)ccc2F)c1 | ? | / | / | 16.4µM* | / | ?
CCCCCCNC(=O)CNC(=S)N(Cc1cccs1)C1CCCCC1 | -11.0% | ? | 7.1% | ? | ? | ?
Cc1cccc(NC(=O)C2CCN(S(=O)(=O)c3cccs3)CC2)c1 | 4.0% | 4.5 | -1.5% | -1.7% | -15.4% | -38.0%
COc1ccc(OC)c(S(=O)(=O)N2CCN(C(=O)CCc3ccccc3)CC2)c1 | / | -1.5 | 0.6% | -2.8% | 3.5% | -15.4%
Cc1cc(S(=O)(=O)c2ccc(Cl)cc2)nc(S(=O)(=O)c2ccc(Cl)cc2)c1C#N | / | -103.4* | / | 0.651µM* | / | 0.651µM*
COc1ccc(-c2noc(CN3CCN(c4ccccc4OC)CC3)n2)cc1OC | / | / | / | 20.6µM* | / | ?
COc1ccc(OCC(=O)N2CCCC(Nc3ccc(C)c(C)c3)C2)cc1 (centres undefined) | / | 26.7 | / | -13.1% | / | -18.3%
O=[N+]([O-])c1cccc(CSc2nnc(Cc3ccccc3)n2-c2ccc(F)cc2)c1 | 0.7% | 2.8 | / | 18.4µM* | 23.2% | ?
SMILES | Chronic BCR inh | IL-1B inflam inh | SW480 rerep | DT40 TDP1 CPT | MCF10A rerep | TDP1 cell noCPT
CCOC(=O)N1CCC(NC(=O)c2c(C)nn(-c3cccc(C)c3)c2-n2cccc2)CC1 | / | / | / | 20.6µM* | / | 18.4µM*
CCCN(CC(=O)Nc1ccccc1OC)C(=O)c1ccc(COc2ccccc2)o1 | ? | 9.1 | -11.8% | 16.4µM* | -7.9% | ?
Cc1ccc(S(=O)(=O)N2CCC(=O)N(C(COCc3cccc(C(F)(F)F)c3)Cc3ccccc3)CC2)cc1 (centres undefined) | 3.5% | 33.1 | 1.4% | ? | ? | 20.6µM*
Cc1cccn2c(=O)c3cc(C(=O)NCCCN4CCCC4=O)n(C)c3nc12 | 3.8% | -76.9* | ? | -21.3% | -7.1% | ?
O=C(CCCCn1c(=O)[nH]c2ccsc2c1=O)N1CCN(c2cccc(Cl)c2)CC1 | / | / | / | 16.4µM* | / | 13µM*
COc1cccc(NC(=O)C2CCCN(c3ncnc4onc(-c5ccc(F)cc5)c34)C2)c1 (centres undefined) | / | / | / | ? | / | 16.4µM*
COc1ccc(-n2c(=O)c3ccc(C(=O)NCc4ccc(C)cc4)cc3n(CC(=O)Nc3cccc(F)c3)c2=O)cc1 | / | / | / | 13µM* | / | ?
CCOC(=O)[C@@H](NC(=O)CC[C@H]1O[C@@H](n2ccc(=O)[nH]c2=O)[C@H](O)[C@@H]1O)C(C)C | / | 18.2 | / | -0.6% | / | 31.0%
CCOc1cc(CNC(=O)c2ccc3c(c2)NC(=O)C2CCCCN32)cc(OCC)c1OCC (centres undefined) | / | / | / | 18.4µM* | / | ?
COc1ccc(OC)c(C2=Nn3c(nnc3-c3cccc(OC(C)C)c3)SC2)c1 | 0.1% | 10.9 | 19.1% | 13µM* | 4.7% | 11.6µM*
Cc1ccc(OCCCC(=O)Nc2ccc(N3CCOCC3)cc2)c(C)c1 | 7.1% | -4.3 | 22.3% | 7.4% | -5.6% | 3.0%
Cc1ccc(-c2cc3ncc(C(=O)c4cc([N+](=O)[O-])ccc4O)cn3n2)cc1 | / | / | / | ? | / | 2.31µM*
CN(C)CCN1CCN(C2CN(C3CCCC3)S(=O)(=O)C2)CC1 (centres undefined) | / | 60.6 | / | -13.1% | / | 2.5%

High-throughput results: PubChem BioAssay, National Center for Advancing Translational Sciences (NCATS)
